A selection: hits, their analogues and other compounds. The true share with any hit is near 2.3%.
ERp5 inh: blocks human ERp5 reductase activity on insulin; ERp5 insulin aggregation, absorbance 650 nm, 90 min; inhibition, % at 9.99 µM; 0.05% of 350,000 active; AID 651711;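 active = mean replicate inhibition above about 25%, with every replicate also reaching it, limit read from the data, passing the limit was not always enough; inconclusive = only one of those two criteria met; inactive = neither criterion met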
Target sequence (Q15084 whole entry, looked up): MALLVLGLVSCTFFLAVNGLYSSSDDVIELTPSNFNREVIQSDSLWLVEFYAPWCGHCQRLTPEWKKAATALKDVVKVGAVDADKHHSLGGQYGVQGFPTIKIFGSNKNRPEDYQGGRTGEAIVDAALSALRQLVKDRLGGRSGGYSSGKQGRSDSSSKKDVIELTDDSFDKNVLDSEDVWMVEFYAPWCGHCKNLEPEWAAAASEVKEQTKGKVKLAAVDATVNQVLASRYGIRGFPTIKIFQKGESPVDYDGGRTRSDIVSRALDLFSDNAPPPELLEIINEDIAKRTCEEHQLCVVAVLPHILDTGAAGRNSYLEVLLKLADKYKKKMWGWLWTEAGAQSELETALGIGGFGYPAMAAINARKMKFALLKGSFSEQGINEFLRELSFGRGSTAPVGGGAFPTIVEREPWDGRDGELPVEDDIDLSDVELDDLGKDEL
Rtt109 Vps75: inhibitors of Candida albicans Rtt109/Vps75 histone acetyltransferase | Q5AAJ8 | 0.16% of 330,000 active | inhibition, % at 34.9 µM | purified Rtt109/Vps75, ThioGlo CoA-SH fluorescence, 4 h | AID 540336;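 active = inhibition of at least 50% in every replicate; inconclusive = best replicate reaches 50% inhibition but some replicates fall short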
PDI inh: inhibitors of human protein disulfide isomerase. P07237. PDI insulin aggregation turbidity, A650, 90 min. inhibition, % at 10 µM. 0.052% of 350,000 active;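 active = mean inhibition across replicates of 30% or more, whatever share of single replicates reach that level; inconclusive = mean inhibition below 30% while every single replicate reaches 30%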
SIRT5 inh: inhibitors of human sirtuin-5 desuccinylase; Q9NXA8; Purified SirT5, succinyl-peptide AMC, trypsin-coupled fluorescence; inhibition, % at 15 µM; 1.1% of 330,000 active; AID 652115; in the data active = inhibition above about 15%; inconclusive = no clear call, values can overlap the other calls
DENV2 CPE rescue: inhibitors of DENV2 cytopathic effect | 1.7% of 350,000 active | CPE inhibition, % at 9.99 µM | AID 651640 | DENV2-infected cells, cytopathic effect rescue, plate reader; in the data active = CPE inhibition above about 20%, passing the limit was not always enough; inconclusive = no clear call, values can overlap the other calls; tested in BHK-21 cells
Hits are given with their value; 0 = inactive; ? = inconclusive; - = no result shown; ! = not confirmed by another sample.

SMILES	ERp5 inh	Rtt109 Vps75	PDI inh	SIRT5 inh	DENV2 CPE rescue
CC(=C\c1ccco1)/C=C(\C#N)C(=O)NCCc1c[nH]c2ccccc12	0	0	0	0	58
COC(=O)[C@H](Cc1ccccc1)NC(=O)Cn1cnc2c(OCc3ccccc3)ncnc21	0	0	0	0	0
COc1ccc(C#Cc2ccc([C@@H]3[C@@H](CO)N4CCCCN(C(=O)c5ccncc5)C[C@H]34)cc2)cc1	0	-	-	0	28.5
C[C@@H]1CN([C@@H](C)CO)S(=O)(=O)c2ccc(C#CC(C)(C)O)cc2O[C@H]1CN(C)Cc1ccc(F)cc1	0	-	-	18	0
C[C@]12c3[nH]c4cc(-c5ccco5)ccc4c3CCN1C(=O)[C@@H](CC(=O)NCCc1ccccn1)C[C@@H]2C(=O)N1CCOCC1	0	0	0	0	49.8
Cc1ccc(S(=O)(=O)N(C)C[C@H]2OCCCC[C@@H](C)Oc3ccc(NS(=O)(=O)c4c(C)noc4C)cc3C(=O)N([C@@H](C)CO)C[C@@H]2C)cc1	0	-	-	17	29
C[C@@H]1CN([C@@H](C)CO)C(=O)Cc2cc(NS(=O)(=O)c3ccccc3)ccc2O[C@H]1CN(C)Cc1ccc(Oc2ccccc2)cc1	0	-	-	0	0
CN1CCC(=O)N([C@H](CSc2ccccc2)c2ccccc2)CC1	0	0	0	-	0
COc1ccc(NC(=O)N(C)C[C@@H]2Oc3ccc(NS(=O)(=O)c4c(C)noc4C)cc3C(=O)N([C@@H](C)CO)C[C@@H]2C)cc1	0	-	-	0	26.9
COc1ccc(CN(C)C[C@H]2Oc3ccc(NC(=O)CCC(F)(F)F)cc3C(=O)N([C@H](C)CO)C[C@H]2C)cc1	0	-	-	0	0
CN1C(=O)N[C@@H]2c3ccccc3O[C@@]1(C)[C@@H]2COC(=O)c1ccc([N+](=O)[O-])cc1	0	-	-	0	38
Cc1ccc(S(=O)(=O)N(C)C[C@@H]2Oc3ccc(NC(=O)Cn4cnnn4)cc3CC(=O)N([C@H](C)CO)C[C@@H]2C)cc1	0	-	-	0	31
COc1ccccc1-c1ccc2c(c1)O[C@@H](CN(C)S(=O)(=O)c1ccccc1)[C@H](C)CN([C@@H](C)CO)S2(=O)=O	0	-	-	20	0
CN1C(=O)c2cc(NC(=O)c3ccc4c(c3)OCO4)ccc2OC[C@H]2O[C@@H](CC(=O)O)CC[C@@H]21	0	-	-	0	40
Cc1noc(C)c1S(=O)(=O)Nc1ccc2c(c1)C(=O)N([C@H](C)CO)C[C@H](C)[C@H](CN(C)Cc1ccc(C(=O)O)cc1)OCCCC[C@@H](C)O2	0	-	-	0	50
CCCN(C)C[C@H]1OCCCC[C@@H](C)Oc2ccc(N(C)C)cc2C(=O)N([C@H](C)CO)C[C@H]1C	0	-	-	0	0
CCCCN(C(=O)c1ccc2c(c1)NC(=O)CS2)c1ccccc1	0	0	0	0	93.7
Cc1nonc1OCCn1c([N+](=O)[O-])cnc1C	0	53	0	0	0
O=C(C1CCCC1)N1C[C@@H]2N[C@H](C1)C2c1ccc(-c2cccc(F)c2)cc1 (some centres not stated)	0	-	-	0	47!
COCC(=O)N1[C@H](CO)[C@H]2c3ccccc3N(C(=O)C3CC3)C[C@H]21	0	-	-	0	0
C[C@H](CO)N1C[C@H](C)[C@@H](CN(C)C(=O)Nc2ccc3c(c2)OCO3)Oc2ccc(NC(=O)CCCN(C)C)cc2C1=O	0	-	-	0	0
O=C(NC1CCCC1)C(c1ccco1)N1CCC(O)(c2ccc(Cl)cc2)CC1 (configuration not stated)	0	-	-	0	0
O=C(c1ccccn1)N1CC(=O)N2[C@@H](CO)[C@H](c3ccc(C#Cc4ccccc4)cc3)[C@@H]2C1	0	-	-	0	0
CCOC(=O)C1(C)CCCN1C(=O)c1cccc(OC)c1 (configuration not stated)	0	-	0	-	0
C[C@H](CO)N1C[C@H](C)[C@H](CN(C)C(=O)Nc2ccc(-c3ccccc3)cc2)OCc2ccccc2-c2ccccc2C1=O	0	-	-	0	0
SMILES	ERp5 inh	Rtt109 Vps75	PDI inh	SIRT5 inh	DENV2 CPE rescue
O=C(CN1CCOCC1)N1CC[C@@H]2[C@H]1c1cc(-c3ccc(F)cc3)ccc1N[C@@H]2CO	0	-	-	0	-
CCCC#Cc1cnc2c(c1)C(=O)N([C@@H](C)CO)C[C@@H](C)[C@@H](CN(C)C(=O)NC1CCCC1)O2	0	-	-	0	0
COc1ccc(S(=O)(=O)N2CCCCN3[C@H](CO)[C@H](c4ccc(C#CCC(C)C)cc4)[C@@H]3C2)cc1	0	-	-	16	0
COc1ccc2ccccc2c1/C=N/NC(=O)c1nnn(-c2nonc2N)c1CN(C)C	0	0	0	0	0
CO[C@@H]1CN(C)C(=O)c2cc(NC(=O)CC(F)(F)F)ccc2OC[C@H](C)N(C(=O)C2CCOCC2)C[C@@H]1C	0	-	-	-	26
CN1C(=O)c2cc(NC(=O)C3CCC3)ccc2OC[C@H]2O[C@H](CC(=O)NCCc3ccncc3)CC[C@@H]21	0	-	-	0	0
CC(C)C(=O)Nc1cccc(COc2ccccc2CN(Cc2ccccc2)C(=O)OC(C)(C)C)c1	0	0	0	18	0
COc1ccc(NC(=O)Nc2cccc3c2O[C@@H](CN(C)Cc2ccc(C(F)(F)F)cc2)[C@@H](C)CN([C@H](C)CO)C3=O)cc1	0	-	-	21	0
O=S(=O)(c1ccccc1F)N1CC[C@@H]2[C@H](CO)Nc3ccc(-c4ccccc4F)cc3[C@@H]21	0	-	-	0	0
COc1ccc(NC(=O)NCCN2CCN(c3cc(OC)ccc3OC)CC2)cc1	0	0	0	28	0
C[C@H](CO)N1C[C@H](C)[C@H](CN(C)C(=O)Nc2cccc3ccccc23)OCCCC[C@H](C)Oc2ccc(NC(=O)Nc3ccc(F)cc3)cc2C1=O	0	-	-	0	24.9
Cc1cc(Cl)ccc1OC(C)C(=O)Nc1cccc(S(=O)(=O)N2CCOCC2)c1 (configuration not stated)	0	-	0	-	0
CC(=O)N1CC(=O)N2[C@H](C1)[C@@H](c1ccc(C#Cc3cccnc3)cc1)[C@@H]2CO	0	-	-	0	0
COCc1cn(CC[C@H]2CC[C@@H](NC(=O)Nc3ccc4c(c3)OCO4)[C@H](CO)O2)nn1	0	-	-	0	0
COCC(=O)Nc1ccc2c(c1)[C@@H]1C[C@@H](CC(=O)NCc3ccccc3OC)O[C@@H](CO)[C@@H]1O2	-	-	-	19	0
COc1ccc(S(=O)(=O)N(C)C[C@@H]2OCCCC[C@H](C)Oc3ccc(NS(=O)(=O)c4ccc(Cl)cc4)cc3C(=O)N([C@H](C)CO)C[C@H]2C)cc1	0	-	-	0	0
COc1ccccc1CN1CCCC(N2CCN(c3ccccc3OC)CC2)C1 (configuration not stated)	0	0	0	0	29
COc1cccc(C(=O)Nc2ccc3c(c2)C(=O)N(C)[C@@H]2CC[C@H](CC(=O)NCc4ccccc4F)O[C@@H]2CO3)c1	-	-	-	0	-
O=C(O)CCNc1nc(C(F)(F)F)nc2ccccc12	0	0	0	48	0
COC(=O)C[C@H]1CC[C@@H]2[C@@H](COc3ccc(NC(=O)c4cccc(Cl)c4)cc3C(=O)N2C)O1	0	-	-	16	0
COCC(=O)N[C@@H]1CC[C@H](CC(=O)NCc2ccccc2OC)O[C@@H]1CO	0	-	-	16	0
Cc1ccccc1S(=O)(=O)N(C)C[C@H]1OCc2ccccc2-c2c(n(C)c3ccccc23)C(=O)N([C@H](C)CO)C[C@H]1C	0	-	-	16	0
CCC(C)[C@H]1CNC(=S)N1CCc1cc(C(F)(F)F)cc(C(F)(F)F)c1 (some centres not stated)	0	0	0	-	81
Cc1cccc([C@@H]2[C@@H]3C(=O)N(Cc4ccccc4)C(=O)[C@@H]3[C@]3(Cc4ccccc4)C(=O)N(c4ccccc4)C(=O)N23)c1	0	0	0	0	0

Screening data from PubChem BioAssay.
